This note sets out measurements from PubChem BioAssay (NCI).

About 83,000 compounds went through this panel and 20% of them were active in at least one assay; those are over-represented in the sample as a whole.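 Values shown are percent growth following 48 h exposure of cells in 96-well plates to a single concentration of compound; below 10 was considered active.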 The source made the active and inactive calls.

This assay relates to T-47D breast. Put plainly: NCI-60 one-dose screen, 48 h (100 = growth as untreated, 0 = no growth, -100 = all killed). Conditions: 10 µM unless noted. As to the method:
Growth inhibition of the T-47D human tumor cell line is measured as a screen for anti-cancer activity. Cells are grown in 96 well plates and exposed to the test compound for 48 hours. Compounds are tested at a single concentration, which is 10^-5 M for most compounds. The reported endpoint is percent growth (GI% or GIPRCNT), where numbers from 0 - 100% represent growth inhibition, and numbers from -100% - 0 represent cell death. For example, a value of 40 represents 60% growth inhibition. A value of 0 means no net growth occurred over the course of the experiment. A value of -40 indicates 40% of cells at the beginning of the experiment died by the end of the experiment. A value of -100 means all cells are dead at the end of the experiment.
NCI-60 Human Tumor Cell Lines Screen was performed using the standard one-dose NCI protocol, which is described in more detail at https://dtp.cancer.gov/discovery_development/nci-60/default.htm.
Compounds with GIPRCNT values below 10 were considered active. Activity score was based on GIPRCNT using the following formula: […]
Score is 0 for GIPRCNT values of 100 or above, 50 for GIPRCNT values of 0, and 100 for GIPRCNT values of -100.
With `C[C@@H]1CC[C@@H]2[C@@H]1[C@H](OC(=O)/C=C/c1ccccc1)[C@]1(C3CCCCC3)C[C@@H](OC(=O)CO)[C@@]2(C)O1`, the growth is 42.8% (inactive).

For `Brc1cccc(-c2cc(-c3ccc4c(c3)OCCO4)[nH]n2)c1`, the growth was 29% [25 µM] (inactive).

Consider `COc1cccc(-c2nc3sccn3c2-c2ccnc(NCCCNS(=O)(=O)c3ccccc3)c2)c1`, for which the growth was -8.88% (active).

For `CSc1[nH]c2ncnc(N)c2c1C#N`, the growth was 97.3% (inactive).

In the case of `CCN(CC)Cc1cc(Nc2c3ccc(Cl)cc3nc3c(C)cccc23)ccc1O`, the growth was -70.5% (active).

Take `COc1ccc2nc3cc(Cl)ccc3c(N3CCN(c4ccnc(N5CCN(C)CC5)n4)CC3)c2c1`: the growth was -26.1% (active).

Consider `CCN(CC)CC(O)CNc1c2ccc([N+](=O)[O-])cc2nc2cc(OC)c(OC)cc12` (stereo not given), for which the growth is -27.9% (active).

With `CC1(C)CC(C(=O)OCCCCCCCCCCC[P+](c2ccccc2)(c2ccccc2)c2ccccc2)C(C)(C)N1O` (stereo not given), the growth is -54.3% (active).

With `Cc1[nH]n(-c2ccccc2)c2nc3nncc3c(-c3ccc(Cl)cc3)c12`, the growth was 93.6% (inactive).

As for `COc1cc(NCCCCN=C(N)NC(N)=NC(C)C)c2ncccc2c1`, the growth is -8.55% (active).

In the case of `CC(C)(C)c1nn(-c2ccccc2)c2c1CC1(CN2Cc2ccc3c(c2)OCO3)C(=O)c2ccccc2C1=O`, the growth is 94.6% (inactive).

In the case of `CCOC(=O)C(C#N)C1CCCCC1` (stereo not given), the growth is 91.1% (inactive).

For the compound `Cc1cc2cc3cc(C)c(N(C)C)cc3nc2cc1N(C)C`, the growth was 7.76% (active).

For `CSc1nc(NCCO)c(C#N)c(-c2cccc(N)c2)n1`, the growth is 87.8% (inactive).

With `O=C1Nc2ccc(Br)cc2C12CC(c1ccccc1)=NN2` (stereo not given), the growth was 71.6% (inactive).

Turning to `COc1ccc(C2CC(=O)Nc3c2c(C)nn3-c2nc3ccccc3[nH]2)cc1` (stereo not given), the growth was 111% (inactive).

As for `O=C1c2ccccc2-c2nccc3cc(Cl)nc1c23`, the growth was -52.5% (active).

`CN1CCOCCOCCOc2ccccc2NC(=O)c2nc(cnc2N)-c2ccc(cc2)S1(=O)=O`: the growth was 80.1% (inactive).

For the compound `O=C(O)c1cccnc1Br`, the growth is 85.4% (inactive).

On to `COc1ccc(C2c3ccc4ccccc4c3Oc3ncnc(N)c32)cc1` (stereo not given), for which the growth was 60.1% (inactive).

Consider `CNC(=O)c1cc(Oc2ccc3nc(NC(=O)Nc4ccc(CN5CCOCC5)c(C(F)(F)F)c4)sc3c2)ccn1`, for which the growth is 22.7% (inactive).

On to `CCOC(=S)SCc1ccc(Cl)cc1`, for which the growth is 120% (inactive).

Regarding `CCN(CC)CC#CCOC(=O)[C@]1(C)CCC[C@@]2(C)[C@H]1CC(C=O)=C1C=C(C(C)C)CC[C@@H]12`, the growth was 41.8% (inactive).

`CNc1nc(C)c(-c2nc(Nc3cccc(S(N)(=O)=O)c3)ncc2F)s1`: the growth was -2.75% (active).

In the case of `COc1ccc(C(=O)/C=C/c2c(Cl)c3c(c(OC)c2Cl)OCC(=O)N3)cc1`, the growth was 25.1% (inactive).

For the compound `CCCCCCCCCC(=O)Oc1ccc(/C(=C(/C)c2ccccc2)c2ccc(OCCN3CCCC3)cc2)cc1`, the growth is 3.1% (active).

As to `Nc1nc2c(c3ncccc13)C(c1cccc(Br)c1)Cc1ncccc1-2` (stereo not given), the growth is 29.3% (inactive).

Regarding `CC/C=C\C[C@H](F)C/C=C1/C(=O)C=C[C@@H]1C/C=C\CCCC(=O)O`, the growth was 71.9% (inactive).

Consider `NC(=S)N/N=C/c1ccc(OCc2ccccc2)cc1`, for which the growth was 20.8% (inactive).

As to `CC(=O)C1=C(O)C=C2Oc3c(C(=O)/C=C/c4c(Cl)cccc4Cl)c(O)c(C)c(O)c3[C@]2(C)C1=O`, the growth is -20.2% (active).

For the compound `COCCOC(=O)C1=C(C)NC(=S)NC1c1ccc2c(c1)OCO2` (stereo not given), the growth is 94.8% (inactive).

For the compound `COc1ccc(N(Cc2cc(OC)c(OC)c(OC)c2)C2OC(=O)c3ccccc32)cc1` (stereo not given), the growth was 45.8% (inactive).

For `Oc1ccc(Nc2nccc(-c3ccc4ccccc4c3)n2)cc1`, the growth was 48.7% (inactive).

On to `Clc1ccc(-c2nnc(COc3ccccc3Cl)o2)cc1`, for which the growth was 69.9% (inactive).

Regarding `COc1ccc(S(=O)(=O)NCCNc2nccc(-c3c(-c4cccc(N)c4)nc4sccn34)n2)cc1`, the growth was 75.9% (inactive).

On to `O=C1c2cccnc2C(=O)c2c1c(C(=O)OCCN1CCOCC1)c1ccccn21`, for which the growth is 9.37% (active).

Turning to `Nc1ccc(N2CCOCC2)cc1`, the growth was 88.1% (inactive).

In the case of `CC(=O)C1=C(O)C=C2Oc3c(C(=O)/C=C/c4cc(C(F)(F)F)cc(C(F)(F)F)c4)c(O)c(C)c(O)c3[C@]2(C)C1=O`, the growth is -18.7% (active).

Take `CN1CCN(Cc2ccc(NC(=O)c3[nH]ncc3Nc3ccnc4ccsc34)cc2)CC1`: the growth is 65.8% (inactive).

Turning to `Cc1ccc(SCN2CCN(c3cccc(Cl)c3)CC2)cc1`, the growth is 86.7% (inactive).
